# PMC4336329 (PLoS ONE, 2015)
# Screen size: about 310,000 compounds; about 14,000 (4.5%) showed an effect of 50% or more. Effects have a minus sign here. Many of the other results were omitted from the sample, so strong results are more common in it than they were.
# Molecular target: human ether-à-go-go-related gene (hERG) potassium channel (human, UniProt Q12809)
# Assay: primary screen, population patch clamp on CHO cells stably expressing hERG; higher = less effect of the substance
# 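Also: peak tail current of the secondary pulse compared with the same well before compound.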
# Sequence of human ether-à-go-go-related gene (hERG) potassium channel (Q12809 whole entry, looked up): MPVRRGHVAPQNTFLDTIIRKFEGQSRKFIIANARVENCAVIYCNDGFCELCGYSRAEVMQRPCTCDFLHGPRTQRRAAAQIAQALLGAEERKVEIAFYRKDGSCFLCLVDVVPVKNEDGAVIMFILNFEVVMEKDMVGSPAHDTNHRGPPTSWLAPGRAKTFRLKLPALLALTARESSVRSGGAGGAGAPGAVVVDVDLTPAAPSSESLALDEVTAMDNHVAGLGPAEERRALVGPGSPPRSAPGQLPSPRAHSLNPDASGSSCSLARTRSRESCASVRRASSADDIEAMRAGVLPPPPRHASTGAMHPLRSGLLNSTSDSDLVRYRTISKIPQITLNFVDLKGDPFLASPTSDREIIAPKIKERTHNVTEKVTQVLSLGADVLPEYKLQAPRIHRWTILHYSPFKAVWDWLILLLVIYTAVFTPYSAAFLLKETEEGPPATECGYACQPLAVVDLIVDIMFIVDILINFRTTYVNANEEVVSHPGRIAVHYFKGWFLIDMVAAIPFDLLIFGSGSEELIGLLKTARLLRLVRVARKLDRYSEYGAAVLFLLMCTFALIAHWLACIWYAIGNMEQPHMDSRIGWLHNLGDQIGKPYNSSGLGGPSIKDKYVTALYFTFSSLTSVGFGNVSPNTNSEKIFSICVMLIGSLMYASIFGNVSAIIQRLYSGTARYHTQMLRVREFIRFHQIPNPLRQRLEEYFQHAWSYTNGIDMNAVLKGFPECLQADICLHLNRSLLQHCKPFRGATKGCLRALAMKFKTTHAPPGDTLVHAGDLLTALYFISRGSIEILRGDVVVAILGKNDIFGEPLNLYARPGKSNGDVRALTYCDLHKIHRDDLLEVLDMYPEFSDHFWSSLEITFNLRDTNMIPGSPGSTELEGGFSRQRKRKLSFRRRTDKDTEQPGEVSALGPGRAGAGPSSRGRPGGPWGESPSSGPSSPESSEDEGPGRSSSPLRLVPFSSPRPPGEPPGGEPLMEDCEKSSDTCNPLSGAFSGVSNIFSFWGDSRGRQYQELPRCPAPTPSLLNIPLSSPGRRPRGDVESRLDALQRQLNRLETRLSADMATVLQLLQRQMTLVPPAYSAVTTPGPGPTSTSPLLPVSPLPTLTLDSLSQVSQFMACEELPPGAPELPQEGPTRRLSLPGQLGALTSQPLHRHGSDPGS
row,SMILES,"hERG current change (%, negative = inhibition) at 10uM"
1,COc1ccc(C(=O)N/C(=C\c2cccc3ccccc23)C(=O)N2CCN(C)CC2)cc1OC,-50.6%
2,O=C(Nc1cc(C(F)(F)F)ccc1Cl)c1ccc(NC(=O)C(F)(F)F)cc1,0.159%
3,CN1CCN(S(=O)(=O)c2cc(C(F)(F)F)ccc2Cl)CC1.Cl,10.4%
4,CCOC(=O)C(Cc1ccccc1)C(=O)Nc1cccc2ccccc12 (centres unmarked),-11.8%
5,Cc1cccc(C)c1NC(=O)C(c1cccs1)N(Cc1ccco1)C(=O)Cn1nnc2ccccc21 (centres unmarked),14.4%
6,CNC(=O)CSCCn1c(SCC(=O)NC)nc2ccccc2c1=O,13.1%
7,CC(C)(O)C#Cc1ccc(CN2CCN(Cc3ccsc3)C(CCO)C2)cc1 (centres unmarked),-21.6%
8,c1csc(CNc2nc(-c3cccs3)nc3ccccc23)c1,-6.81%
9,O=C(O)C1CC(c2ccccc2)=Nc2ccccc2S1 (centres unmarked),1.43%
10,CCOC(=O)c1cc(-c2ccccc2)nc2c1c(C)nn2-c1ccccn1,-6.42%
11,CCOC(=O)N1CCN(c2ccc(C(C)=O)cc2F)CC1,5.68%
12,CCOc1ccc(C(=O)NCCN2CCCC2)cc1.Cl,-40.6%
13,CC(=O)n1cc(CO)c2ccccc21,9.03%
14,COc1ccc(OCc2nn3c(-c4ccco4)nnc3s2)cc1,-36.6%
15,O=C(O)/C=C\C(=O)O.OCCN1CCN(CC/C=C2/c3ccccc3CSc3ccccc32)CC1,-12.2%
16,COc1cc(C)nc(N2CCCC(C(=O)NC3CCC(C)CC3)C2)n1 (centres unmarked),-0.336%
17,Cc1ccc(C(=O)NCc2ccco2)c(C)c1,20.5%
18,CCOC(=O)c1ccc(NC(=O)C2CC2)cc1,-18.4%
19,CCNC(=S)N1CCC(C(=O)c2ccc(Cl)cc2)CC1,-16.8%
20,CCN(CC)C(=O)c1[nH]cnc1C(=O)Nc1ccon1,0.396%

row,SMILES,"hERG current change (%, negative = inhibition) at 10uM"
1,CC(NC1c2ccccc2-c2ccccc21)c1ccccc1 (centres unmarked),9.54%
2,CC1CCc2sc(C(=O)NC3CCN(Cc4ccccc4)CC3)cc2C1 (centres unmarked),-54.1%
3,O=C(Nc1ccccc1)Nc1nnc(Cc2ccc(F)cc2)s1,20.1%
4,CCN1/C(=C/c2cc[n+](C)cc2)C=Cc2cc(C)ccc21.[I-],-72.2%
5,CC(C)(C)c1ccc(C(=O)NCc2cccnc2)cc1,-2.42%
6,COc1ccc(S(=O)(=O)N2CCOC23CCN(S(=O)(=O)c2ccc([N+](=O)[O-])cc2)CC3)cc1,-62%
7,CCc1ccccc1NC(=O)CN1CCN(C(=O)c2cccc(-n3cnnn3)c2)CC1,-65%
8,CCSc1nnc(COc2ccccc2)n1CC,6.43%
9,CC(=O)N1CCN(CC(C)(C)NS(=O)(=O)c2ccc(C)cc2)CC1,7.76%
10,COc1ccc(C(=O)C2CCCN(C(=O)c3cccs3)C2)cc1F (centres unmarked),-8.95%
11,COc1ccc(C(CCN2CCOCC2)c2c(O)cc(OC)cc2OC)cc1 (centres unmarked),-47.1%
12,O=c1[nH]c(=O)n(-c2ccc(Cl)cc2)c(O)c1C=NCCN1CCCCC1,2.13%
13,CC(C)(C)c1ccc(C(=O)N2CCC(C(=O)N3CCCCC3)CC2)cc1,-3.01%
14,C/C(=N/NS(=O)(=O)c1cc(C)ccc1C)c1ccncc1,11%
15,CC(=O)Nc1cccc(NC(C)=O)n1,19.6%
16,COc1ccc(/C=C(\NC(=O)c2ccco2)C(=O)NCCc2nc3ccccc3[nH]2)cc1,-42.6%
17,O=C(Nc1cccc(S(=O)(=O)N2CCCC2)c1)c1ccc2ccccc2n1,20.9%
18,O=C(NC1CCN(C(=S)NCc2ccco2)CC1)c1cccc(F)c1,-47.1%
19,Cc1cccc(C)c1NC(=O)CNc1ccccc1,5.02%
20,Clc1ccc(-c2noc(CN3CCCC3)n2)cc1,-15.1%

row,SMILES,"hERG current change (%, negative = inhibition) at 10uM"
1,COc1ccc(NC(=O)N2CCN(c3cccc(C(F)(F)F)c3)CC2)cc1,-1.89%
2,Cc1ccc(C(=O)NCC(=O)OCc2nnc(-c3ccc([N+](=O)[O-])cc3)o2)s1,-67.3%
3,Cc1nnc(NC(=O)CSc2ccc3nnc(-c4ccccn4)n3n2)s1,-9.79%
4,Cc1ccc(OCc2cc(C(=O)NCC(C)(C)N3CCOCC3)no2)cc1C,-45.8%
5,COc1cc2c(cc1OC)-c1cc(Nc3ccc(C)cc3)nc(=O)n1CC2,-8.97%
6,CC1CCN(S(=O)(=O)c2ccc3c(c2)N(CC(=O)NCCCN(Cc2ccccc2)C(C)C)C(=O)CO3)CC1,-62.5%
7,Cn1c(=O)n(C)c2cc([N+](=O)[O-])c(N3CCN(C(=O)c4cccc(Cl)c4)CC3)cc21,-64.2%
8,Cc1oc(-c2ccc(-c3ccccc3)cc2)nc1CN(C)C1CCOC1 (centres unmarked),-55.8%
9,Cc1ccccc1NC(=O)c1nn(C)c(C(=O)Nc2ccccc2C)c1[N+](=O)[O-],0.0696%
10,COc1ccc(-n2ncc3c2CC(C)(C)CC3NC(=O)CCC2=NNC(=O)CC2)cc1 (centres unmarked),15.8%
11,O=S(=O)(/N=C(/Nc1ccc(F)cc1F)c1ccccc1)c1ccc(Br)cc1,12.3%
12,CC(C)NCc1nnc(-c2ccc(Cl)cc2)o1,15.9%
13,Cc1cc(NC(=O)C(C)SCC(=O)OCc2ccc(Cl)cc2Cl)no1 (centres unmarked),1.04%
14,CC1CCN(c2nc3c(c(=O)[nH]c(=O)n3C)n2CC(C)CSc2nnnn2-c2ccccc2)CC1 (centres unmarked),-57.6%
15,Cc1ccc(C)c(OCC(O)CN2CCC(Cc3ccccc3)CC2)c1.Cl (centres unmarked),-67.6%
16,CC(=O)c1cnc(Oc2cc(Cl)ccc2Cl)nc1C,0.763%
17,CCOC(=O)N1CCN(CC(=O)Nc2ccc(F)c(F)c2)CC1,-62.4%
18,Cc1sc2ncnc(N)c2c1C,4.12%
19,O=c1c2ccccc2nc2n1CCO2,10.2%
